From PubChem BioAssay (NCATS)
Results filed as inconclusive are left out. Where a call stands in place of a potency, no number is given. Activity calls are given as the source filed them. The call rests on the fitted dose curve; in most records, active means well fitted inhibition curve with a large enough effect; inconclusive means small, poorly fitted or top-dose-only effect; inactive means flat fitted curve, though single readings scatter.

Test system: CP203
Assay: qHTS profiling for inhibitors of Plasmodium falciparum proliferation (AID 504749); further: nearly all actives have a fitted effect of over 60% in size
Conditions: P. falciparum in erythrocytes, SYBR Green DNA, 72 h; series mostly up to 28.7 µM
Procedure, shortened: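 SYBR Green fluorescence of parasite DNA, read after lysis and overnight dark incubation, measured growth over 72 h in erythrocyte culture at 0.3% parasitemia and 2.5% hematocrit. Data normalised to DMSO and 0.29 uM artemisinin, with plate-drift correction.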
Potency means the concentration at half of the fitted maximal effect.

| Compound | Potency |
| --- | --- |
| CCCCCCCCCCCCCCCCOP(=O)([O-])OCC[N+](C)(C)C | inactive |
| CNCCC=C1c2ccccc2CCc2ccccc21 | 7.57 µM (active) |
| O=C1OC(c2ccc(O)cc2)(c2ccc(O)cc2)c2ccccc21 | inactive |
| CCCOC(C(=O)OC1CCN(C)CC1)(c1ccccc1)c1ccccc1 | inactive |
| c1ccc(OCc2ccc(CCCN3CCOCC3)cc2)cc1 | inactive |
| N[C@H](Cc1c[nH]c2ccccc12)C(=O)O | inactive |
| c1ccc(-c2ccc(C(c3ccccc3)n3ccnc3)cc2)cc1 (configuration not stated) | 15.1 µM (active) |
| CCOC(=O)/C=C(C)/C=C/C=C(C)/C=C/c1c(C)cc(OC)c(C)c1C | inactive |
| CCOC(=O)COc1ccc2c(C)c(CCN(CC)CC)c(=O)oc2c1Cl | inactive |
| CCN1CCCC1=O | inactive |
| Cc1ccc(C(=O)C(C)CN2CCCCC2)cc1 (configuration not stated) | inactive |
| Cc1ccc(O)c2ncccc12 | inactive |
